This is a sample that favours compounds with a hit; in the whole collection about 3.1% have one here.
PLK1 PBD inh – blocks phosphopeptide binding to human PLK1 polo-box domain; 360,000 tested, 2.8% active; Plk1 PBD binding of FITC phosphopeptide, fluorescence polarization; Potency, µM, without a hit: max response, negative = inhibition, most hits filed as inhibitors; AID 720504; P53350; note: potency is the fitted concentration of half-maximal effect; series mostly up to about 57 µM; % is set by controls: 0 for no effect and ±100 for the full control effect; nearly all actives have a fitted effect of over 65% in size
Target sequence (P53350 whole entry, looked up, the tested form may be a part): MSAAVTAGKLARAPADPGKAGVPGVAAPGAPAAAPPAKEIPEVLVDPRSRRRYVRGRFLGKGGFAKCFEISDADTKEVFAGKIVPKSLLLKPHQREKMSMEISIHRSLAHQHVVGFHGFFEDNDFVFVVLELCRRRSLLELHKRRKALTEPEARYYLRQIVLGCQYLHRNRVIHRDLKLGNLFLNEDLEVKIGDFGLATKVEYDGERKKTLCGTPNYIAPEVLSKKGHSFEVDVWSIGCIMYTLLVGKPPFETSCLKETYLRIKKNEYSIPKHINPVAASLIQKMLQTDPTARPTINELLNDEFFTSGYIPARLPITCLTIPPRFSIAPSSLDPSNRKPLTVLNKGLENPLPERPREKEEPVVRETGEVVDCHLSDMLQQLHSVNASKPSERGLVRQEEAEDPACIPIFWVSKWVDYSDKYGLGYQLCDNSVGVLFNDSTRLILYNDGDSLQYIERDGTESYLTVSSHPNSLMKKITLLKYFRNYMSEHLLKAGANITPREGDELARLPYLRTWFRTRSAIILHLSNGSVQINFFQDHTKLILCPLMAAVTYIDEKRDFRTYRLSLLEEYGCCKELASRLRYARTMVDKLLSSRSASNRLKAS
Vif-A3F inh – inhibitors of Vif-A3F interaction; HeLa A3F-eYFP + Vif (tagged APOBEC3F with the HIV-1 protein that degrades it), YFP fluorescence increase; Potency, µM (series often up to 46.1 µM), for inactives: at the top dose activity, negative = active; 390,000 tested, 0.2% active; note: potency is the fitted concentration of half-maximal effect; % of control where 0% means no effect; nearly all actives have a fitted effect of over 65% in size
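Fluorescence increase (Ex 488/Em 500-530) after overnight compound treatment at 37 deg C flags inhibition of Vif-driven A3F-eYFP loss in stable HeLa A3F-eYFP/Vif cells seeded overnight beforehand.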
VDR inhibitor – inhibitors of human vitamin D receptor | Potency, µM, for the others: max response, negative = inhibition, hits mostly inhibitors | VDR-SRC2-3 peptide fluorescence polarization, 2 h | AID 504847 | P11473 | 400,000 tested, 0.93% active; note: potency is the fitted concentration of half-maximal effect; % is set by controls: 0 for no effect and ±100 for the full control effect
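Inhibition of the VDR/SRC2-3 peptide interaction is quantified by fluorescence polarization. Compounds (23 nl, pintool) incubate with the reagents for 2 hours at ambient room temperature.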
TSHR antag – blocks TSH signaling through the human TSH receptor. 330,000 tested, 0.2% active. activity change, negative = inhibition, % at 11.5 µM. AID 504810. TSHR-expressing cells, TSH-stimulated cAMP HTRF, 2 h; active compounds read low. P16473;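 active = activity change below a set negative limit, meaning inhibition stronger than a set level, cut at about -70% in these data; inconclusive = activity change between two set negative limits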; note: % is set by controls: 0 for no effect and ±100 for the full control effect
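TSHR-expressing cells were treated with compounds, then stimulated with TSH at EC80 (4nM final) for 2 hours at 37 deg C. Cellular cAMP was measured by HTRF competition between lysate cAMP and cAMP-d2 for a cryptate-labelled anti-cAMP antibody.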
Vif-A3G inh – inhibitors of Vif-APOBEC3G interaction; Q9HC16; HeLa A3G-eYFP + Vif (tagged APOBEC3G with the HIV-1 protein that degrades it), YFP fluorescence, overnight; Potency, µM (series often up to 46.1 µM), for inactives: at the top dose activity, negative = active, hits mostly inhibitors; 410,000 tested, 0.076% active; AID 602310; note: potency is the fitted concentration of half-maximal effect; % is set by controls: 0 for no effect and ±100 for the full control effect; nearly all actives have a fitted effect of over 60% in size
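Read-out is eYFP fluorescence (Ex 488/Em 500-530) from Vif-expressing HeLa A3G-eYFP cells; more signal means A3G escaped Vif-mediated degradation. Cells plated overnight, compound pinned in, incubated overnight at 37 deg C.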
* = called active by the depositor; ? = inconclusive; / = no result given; ! = not confirmed by another sample. Unless noted, calls come from the whole dose curve; as a rule, active = well fitted curve in the direction sought with a large enough effect; inconclusive = small, poorly fitted or top-dose-only effect, or another doubt; inactive = no such curve, though single readings can be large; an effect the other way counts as inactive or inconclusive.

SMILES	PLK1 PBD inh	Vif-A3F inh	VDR inhibitor	TSHR antag	Vif-A3G inh
NNC(=O)c1sc2cc(C(F)(F)F)cnc2c1-c1cccs1	-4%	0%	?	-8	-15%
COc1ccc(Cl)cc1NC(=O)NCc1ccco1	-6%	-2%	-8%	-5	-5%
O=c1c(-c2cc(F)cc(F)c2)nc2cncnc2n1Cc1ccccc1	/	/	5%	/	/
Cc1ccccc1C(=O)Nc1nc(=S)ss1	11µM*	1%	?	-25	-1%
O=C1c2cc(CO)cc(O)c2C(=O)c2c(O[C@@H]3OC(CO)[C@@H](O)[C@@H](O)[C@@H]3O)cccc21 (some centres not stated)	-9%	9%	-4%	/	0%
CN(Cc1ccccc1)C(=O)COC(=O)c1cncc(Br)c1	-5%	1%	-2%	-2	-3%
CC1(C)C2CCC1(C)C(OC(=O)CNc1ccccc1)C2 (configuration not stated)	19µM*	-18%	-13%	-8	-5%
Cc1cc(C)c2nc(-c3ccccn3)cc(C(=O)NCCc3ccc(S(N)(=O)=O)cc3)c2c1	30µM*	-1%	17%	-2	-9%
O=C(OCc1cc(=O)n2c3c(sc2n1)CCCC3)c1cccc(NC(=O)c2ccccc2F)c1	/	4%	10%	/	5%
Oc1ccccc1C=Nc1cccc2ccccc12	-3%	0%	-12%	-8	-1%
O=C(c1ccccc1NS(=O)(=O)c1ccccc1[N+](=O)[O-])N1CCOCC1	-10%	2%	-16%	34	0%
O=C(Nc1ccc(OCc2ccccc2)cc1)c1cccnc1	-1%	-6%	-5%	-5	2%
CC(=O)CSc1nc2c(c(=O)[nH]c(=O)n2C)n1Cc1cccc(Br)c1	19µM*	0%	-20%	3	0%
O=CN/C=C/c1cc(F)cc(F)c1F	/	/	-3%	/	/
COc1cccc(NC(=O)c2oc3ccccc3c2NC(=O)c2ccc(F)c(F)c2)c1	/	4%	-23%	/	0%
CCn1nnnc1SCC(=O)c1ccc2c(c1)OCCO2	-2%	2%	-1%	-1	-2%
CC1=C/C(=C\c2ccc3c(c2)OCO3)C(=O)S1	-21%	3%	-12%	4	0%
O=C(CSc1cccc[n+]1[O-])Nc1ccccc1Oc1ccccc1	30µM*	5%	?	1	?
COc1ccc(C(=O)CCS(=O)(=O)c2ccc(C)cc2)cc1OC	12µM*	3%	?	-29	-5%
O=C(N/N=C/C=C\c1ccco1)c1ccccn1	?	-5%	79µM*	-3	?
CCC1CN(C(=O)N2CCC(C(=O)NCCCc3ccccc3)CC2)c2ccccc2O1 (configuration not stated)	/	-2%	18%	/	4%
CC(C)CC(=O)NNC(=S)Nc1ccc(S(N)(=O)=O)cc1	24µM*	-5%	-9%	7	-1%
Cc1ccc(-c2cc(-c3ccc(F)cc3)c(C#N)c(N)n2)o1	?	-16%	?	-5	-21%
CCCCOc1ccc(C(=O)Nc2ccc3c(c2)N(C(C)=O)CCC3)cc1	/	-10%	3%	/	-6%
Nc1cccn2c(-c3ccc(Cl)c(Cl)c3)cnc12	6µM*	-27%	-7%	-8	-12%
SMILES	PLK1 PBD inh	Vif-A3F inh	VDR inhibitor	TSHR antag	Vif-A3G inh
CC(=O)c1ccc(N2CCN(c3ncnc4c3c(-c3ccccc3)cn4-c3ccc(Cl)cc3)CC2)cc1	/	3%	3%	/	-1%
Clc1ccc(C2=NNC(=NCc3ccccc3)SC2)cc1	?	-5%	-14%	31	0%
Cc1ccc(/C=C2\SC(=S)N(CC3CCCO3)C2=O)o1 (configuration not stated)	24µM*	-33%	9%	-6	-14%
CC(C)c1cccc(NC(=O)COC(=O)c2ccccc2OCc2cccc(Br)c2)c1	/	/	/	/	2%
O=C(O)C1Sc2[nH]c(=O)sc2C2c3cc(Br)ccc3OC(=O)C12 (configuration not stated)	30µM*	-10%	?	-10	-5%
CCOC(=O)c1c(-c2ccccc2)csc1NC(=O)COc1ccc2c(C)cc(=O)oc2c1	27µM*	2%	-17%	5	-2%
Nc1cccc2c1C(=O)N(C(=O)c1cccc(S(=O)(=O)N3CCCC3)c1)C2=O	4.2µM*	1%	-19%	-15	-1%
COCCNC(=O)C(=O)NNS(=O)(=O)c1ccc(Cl)cc1	2%	2%	-16%	13	-1%
CCN(CC)S(=O)(=O)c1ccc(C(=O)Nc2nc3c(Cl)cc(Cl)cc3s2)cc1	/	3%	-4%	/	0%
CCOC(=O)c1cc2c(=O)n3ccccc3nc2n(Cc2ccco2)c1=NC(=O)c1ccccc1OC	-12%	?	56µM*!	-1	-7%
CCCN(C(=O)COC(=O)CSc1ccc([N+](=O)[O-])cc1)C1CCS(=O)(=O)C1 (configuration not stated)	11µM*	-31%	89µM*	-18	6%
Cc1ccc(C(=O)Nc2ccc3ncccc3c2)cc1	-8%	13%	2%	1	-10%
COC(=O)NC(CCc1ccccc1)C(C(=O)OC)C(=O)OC (configuration not stated)	/	/	-8%	/	/
COc1ccc(CN2C(=O)c3ccccc3C2=O)cc1C(=O)Nc1ccccc1N1CCOCC1	-12%	-20%	0%	7	0%
COc1cc(OC)c(/C=C/c2cc(/C=C/c3c(OC)cc(OC)cc3OC)[n+](C)c3ccccc23)c(OC)c1	/	/	/	/	-12%
Cc1ccn2cc(-c3cccc(NC(=O)C(C)C)c3)nc2c1	21µM*	2%	-14%	-4	-8%

Screening results: PubChem, National Center for Advancing Translational Sciences (NCATS)
